Here are results for 40 molecules from ChEMBL document CHEMBL1157539, “Thousands of chemical starting points for antimalarial lead identification” (Nature, 2010).

This test concerns HepG2. In words: GSK_TCMDC: Percent inhibition of human HepG2 cell line. Test compounds present at 10uM. Type of test: functional.
By Inhibition is commonly meant the change of the read-out against control, counted positive when it falls. The low end stands for a weak effect, the high end for a strong effect. The molecule `Cc1ccc2[nH]c(-c3ccc(C=CC(=O)NCc4ccc(Cl)c(Cl)c4)cc3)nc2c1` displayed an Inhibition of 5%. The same measure for `COc1ccc(-c2cccc(NC(=O)c3ccccc3)c2)cc1CN1CCCN(C)CC1.O=C(O)C(F)(F)F`: 22%. With `CC(C)CCNCc1ccc(OCc2ccccc2COc2ccc(CNCCC(C)C)cc2I)c(I)c1.Cl`, the Inhibition was found to be 99%. The value for `COc1cc2ccccc2cc1CNCCCCCCNCc1cc2ccccc2cc1OC.CS(=O)(=O)O` was 98%. As for `CC(C)=C(C(=O)OCc1ccccc1)N1C(=O)[C@@H](NC(c2ccccc2)(c2ccccc2)c2ccccc2)[C@H]1[S+]([O-])CC(=O)OC(C)(C)C` (stereo not given in full), the Inhibition worked out at 0%.

`O=C(NCCCCCN1CCC(c2c[nH]c3ccccc23)CC1)Nc1ccc(I)cc1` showed an Inhibition of 51%. The value for `COc1ccc(CON2C(=N)N=C(N)NC2(C)C)cc1OC.Cl` was 68%; that for `CCNc1cc(CCCC(=O)OCC)nc(Nc2ccc(C)cc2)n1.O=C(O)C(F)(F)F` was 17%; that for `COc1cc2nc(NCCc3ccccc3)nc(NC(C)c3ccccc3)c2cc1OC` (stereo not given) was 9%. Molecule `O=C(Nc1ccc(-c2cccc(-c3nc4ccccc4[nH]3)c2)cc1)Nc1ccsc1` returned an Inhibition of 56%. The same measure for `Cc1cccc(Nc2nccc(Nc3cccc(C(=O)NCCN4CCOCC4)c3)n2)c1`: 10%; for `CCCOc1ccc(NC(=O)c2cccs2)cc1Cl`: 1%. `O=C(/C=C/c1ccc(Cl)cc1)NCCCCCN1CCN(C(=O)Nc2ccc(Cl)c(C(F)(F)F)c2)CC1` had an Inhibition of 18%.

In the case of `Cc1n[nH]c2ccc(-c3ccc4nccc(N5CCC(N)CC5)c4c3)cc12.Cl`, the Inhibition came to 67%.

Turning to `NC(=O)C1CCN(Cc2cccc(-c3cccc(-c4nc5cc(C(F)(F)F)ccc5[nH]4)c3)c2)CC1.O=C(O)C(F)(F)F`, the Inhibition was 16%. The same measure for `Cn1cncc1C(=O)Nc1ccc(-c2cccc(-c3nc4cc(F)ccc4[nH]3)c2)cc1`: 5%; for `Cc1cc(NCCC(=O)NCc2cccc(F)c2)nc(Nc2ccccc2)n1.O=C(O)C(F)(F)F`: 0%; for `CC(C)NCc1ccc(-c2cccc(NC(=O)c3ccc(F)cc3)c2)cc1.O=C(O)C(F)(F)F`: 28%. The same measure for `Cc1ccc(NC(=O)c2cccc(CN3CCCN(Cc4cccc(O)c4)CC3)c2)cc1F.O=C(O)C(F)(F)F`: 20%. The same measure for `CS(=O)(=O)c1ccc(-n2nc(C(F)(F)F)cc2-c2ccc(C=NOCC(=O)O)o2)cc1`: 0%; for `N#Cc1cccc(NC(=O)Nc2ccc(-c3ccc(-c4nc5cc(C(F)(F)F)ccc5[nH]4)cc3)cc2)c1`: 51%. The molecule `COc1cccc2c(C)cc(NCc3ccc(Cl)cc3)nc12` registered an Inhibition of 7%. The value for `CCCNC(=O)Nc1ccc(N(C)c2ccnc(NC3CC3)n2)cc1` was 28%. Consider `CCCCC(=O)N(CCOC)Cc1ccc(-c2ccc(CNCCC)cn2)cc1.O=C(O)C(F)(F)F`, for which the Inhibition came out at 30%. The value for `O=S(=O)(c1c(Cl)cccc1Cl)N1CCCCC(c2ccc(C(F)(F)F)cc2)=N1` was 11%; that for `O=C1CC(C(=O)O)CC(=O)N1` was 0%. For the molecule `N#Cc1ccc(N[C@@H](CC2CCCCC2)C(=O)N[C@@H]2CCCc3ccccc32)c2ccccc12.O=C(O)C(F)(F)F`, the Inhibition worked out at 12%. In turn, `Cl.O=C(c1ccc(-c2ccc(Cl)cc2)o1)N1CCc2cc3nccc(N4CCN5CCC[C@H]5C4)c3cc21` displayed an Inhibition of 1%. As to `COc1ccc(CSC2CCCCC23NC(=S)NC3=S)cc1` (stereo not given), the Inhibition was 0%. Consider `CCOc1cc(C(=O)Nc2cccnc2)cc(Br)c1OCCC(C)C`, for which the Inhibition was determined as 4%. As to `CN1CCN(CCc2ccc3nc(-c4csc(Cc5cc(Cl)ccc5OCc5ccccc5)n4)[nH]c3c2)CC1`, the Inhibition is 30%. The value for `COc1ccc2nccc([C@@H](O)CN3CCC(NC(=O)c4ccc(Cl)c(Cl)c4)CC3)c2c1` was 21%. As to `Cc1nc(Nc2cc(Cl)ccc2O)nc(Nc2cc(Cl)ccc2O)c1[N+](=O)[O-]`, the Inhibition is 0%. The same measure for `COCCOc1ccc(Nc2nccc(-c3c(-c4cccc(NC(=O)c5c(F)cccc5F)c4)nn4ccccc34)n2)cc1F`: 62%; for `Cc1cc(=NN=Cc2ccc(Cl)cc2)c2ccccc2[nH]1`: 5%. The same measure for `Cc1cnc(CNCc2ccc(S(=O)(=O)Nc3ccc(Oc4cccc(Cl)c4)cc3)cc2)cn1.O=C(O)C(F)(F)F`: 4%. On to `CCC(C)NCCC(c1ccccc1)c1ccccc1O.Cl` (stereo not given), for which the Inhibition is given as 4%. `CN(C)CCNCc1ccc(-c2ccc3c(Nc4ccc(F)cc4Cl)ccnc3c2)o1`: the Inhibition was 31%.

As to `CC(C)(C)c1ccc(NC(=O)c2ccc(CN3CCCN(CC4CCCCC4)CC3)cc2)cc1.O=C(O)C(F)(F)F`, the Inhibition is listed as 54%. The value for `CN1CCCN(Cc2cccc(-c3cccc(NC(=O)c4cccc(C#N)c4)c3)c2)CC1.O=C(O)C(F)(F)F` was 18%.
